What all share (parameters): scale not given: direction of the effect not stated beside the values
Experiment [1] has as its target Protein translocase subunit SecA (Escherichia coli (strain K12)) (UniProt P10408). In words: Assay to Identify E. coli SecA ATPase Inhibitors. It counts as functional. The conditions noted are these: 30 µM.
Experiment [2] has as its target T1, Ubiquitin-activating enzyme e1, putative (Leishmania donovani (strain BPK282A1)) (UniProt E9BSI1).
T1 sequence (whole entry): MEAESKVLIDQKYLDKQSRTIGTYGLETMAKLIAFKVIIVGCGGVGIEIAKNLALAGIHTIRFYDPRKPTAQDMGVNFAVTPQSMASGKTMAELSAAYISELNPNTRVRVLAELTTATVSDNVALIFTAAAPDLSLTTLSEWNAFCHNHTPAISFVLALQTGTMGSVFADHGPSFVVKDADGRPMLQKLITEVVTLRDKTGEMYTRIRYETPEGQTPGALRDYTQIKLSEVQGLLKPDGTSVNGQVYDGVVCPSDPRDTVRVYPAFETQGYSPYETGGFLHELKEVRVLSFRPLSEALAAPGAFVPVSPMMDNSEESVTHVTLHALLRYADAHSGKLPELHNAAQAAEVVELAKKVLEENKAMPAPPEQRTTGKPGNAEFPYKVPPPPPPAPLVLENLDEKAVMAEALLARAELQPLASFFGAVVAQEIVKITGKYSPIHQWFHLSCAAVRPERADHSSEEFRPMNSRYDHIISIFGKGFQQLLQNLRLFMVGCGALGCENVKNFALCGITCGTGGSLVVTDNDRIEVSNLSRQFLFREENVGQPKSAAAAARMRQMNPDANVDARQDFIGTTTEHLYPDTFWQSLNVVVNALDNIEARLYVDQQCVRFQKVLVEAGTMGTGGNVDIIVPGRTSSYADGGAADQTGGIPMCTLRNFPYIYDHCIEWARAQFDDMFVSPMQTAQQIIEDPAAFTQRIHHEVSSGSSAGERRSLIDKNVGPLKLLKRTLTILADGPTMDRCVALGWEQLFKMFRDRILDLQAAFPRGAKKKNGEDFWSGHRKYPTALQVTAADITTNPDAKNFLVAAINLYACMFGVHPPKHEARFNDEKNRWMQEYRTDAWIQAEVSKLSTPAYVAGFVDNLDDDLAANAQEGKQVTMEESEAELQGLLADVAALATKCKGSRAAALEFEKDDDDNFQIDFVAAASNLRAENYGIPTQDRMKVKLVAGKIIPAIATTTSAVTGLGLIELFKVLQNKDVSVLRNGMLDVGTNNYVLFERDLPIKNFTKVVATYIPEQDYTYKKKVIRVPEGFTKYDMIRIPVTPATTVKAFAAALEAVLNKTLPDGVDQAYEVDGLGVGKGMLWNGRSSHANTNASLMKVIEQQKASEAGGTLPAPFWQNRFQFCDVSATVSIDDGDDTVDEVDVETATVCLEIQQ
In words: Leishmania donovani Ubiquitin Activating Enzyme (LdE1). It counts as functional. The following applies: 30 µM.

The target of experiment [3] is AMP-activated protein kinase, AMPK (Homo sapiens) (UniProt P54646+O43741+P54619+Q9UGJ0+Q9Y478+Q13131+Q9UGI9). Kind of experiment: AMP-dependent Kinase enzyme assay. An in vitro enzyme assay that detects ADP turnover that is directly proportional to AMPK activity. This uses naive AMPK that is activated during the assay with MK-8722. It counts as functional. The following applies: 30 µM.

Experiment [4] addresses Sialic acid-binding Ig-like lectin 9 (Homo sapiens) (UniProt Q9Y336). Kind of experiment: Hs-Siglec9 ALPHAscreen SOP 20170721. The conditions noted are these: 10 µM.
Experiment [5] relates to Trypanosoma cruzi. Kind of experiment: Trypanosoma cruzi phosphomannomutase and mannose-1-phosphate guanylyltransferase assay. The following applies: 10 µM. It counts as functional.
The target in experiment [6] is T2, Arginase-2, mitochondrial (Homo sapiens) (UniProt P78540).
T2 sequence (whole entry): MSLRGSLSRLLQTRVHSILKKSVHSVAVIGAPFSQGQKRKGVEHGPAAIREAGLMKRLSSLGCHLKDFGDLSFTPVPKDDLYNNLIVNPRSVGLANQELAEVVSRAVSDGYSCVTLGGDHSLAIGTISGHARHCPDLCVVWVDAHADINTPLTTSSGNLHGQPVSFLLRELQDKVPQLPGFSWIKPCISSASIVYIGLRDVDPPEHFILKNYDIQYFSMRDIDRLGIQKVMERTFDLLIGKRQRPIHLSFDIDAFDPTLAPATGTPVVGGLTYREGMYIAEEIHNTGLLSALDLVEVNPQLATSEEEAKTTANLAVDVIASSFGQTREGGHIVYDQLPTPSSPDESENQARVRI
Kind of experiment: in vitro enzyme assay to detect the production of urea directly proportional to the activity of Arginase II. Note: in the data most compounds retested in dose-response had high values. It counts as functional. The following applies: 33.3 µM.

Experiment [7] deals with T3, Proteasome subunit beta (Trypanosoma cruzi) (UniProt O96673).
T3 sequence (whole entry): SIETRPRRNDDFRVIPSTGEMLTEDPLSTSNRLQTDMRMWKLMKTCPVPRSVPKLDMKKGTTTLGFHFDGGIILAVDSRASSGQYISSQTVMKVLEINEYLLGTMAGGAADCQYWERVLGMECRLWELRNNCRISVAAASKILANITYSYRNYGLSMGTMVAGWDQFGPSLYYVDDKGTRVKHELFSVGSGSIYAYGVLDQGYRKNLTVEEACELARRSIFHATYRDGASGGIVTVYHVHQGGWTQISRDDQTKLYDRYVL
In words: Trypanosoma cruzi proteasome chymotrypsin-like activity (TcProtChymo) assay. Note: in the data most compounds retested in dose-response had high values. It counts as functional. The conditions noted are these: 9.37 µM.

The species entered for experiment [8] is Homo sapiens. In words: To identify inhibition of the IFN signalling (Jak-Stat) pathway via expression of an eGFP reporter gene under the control of an IFN-stimulated response element (ISRE) containing MxA promoter. The format is functional. The conditions noted are these: 30 µM. For orientation: Reporter assays use an easily measured gene product as a stand-in for the process of interest.

Experiment [9] addresses T4, Tyrosyl-tRNA synthetase, putative (Trypanosoma cruzi (strain CL Brener)) (UniProt Q4DSP6).
T4 sequence (whole entry): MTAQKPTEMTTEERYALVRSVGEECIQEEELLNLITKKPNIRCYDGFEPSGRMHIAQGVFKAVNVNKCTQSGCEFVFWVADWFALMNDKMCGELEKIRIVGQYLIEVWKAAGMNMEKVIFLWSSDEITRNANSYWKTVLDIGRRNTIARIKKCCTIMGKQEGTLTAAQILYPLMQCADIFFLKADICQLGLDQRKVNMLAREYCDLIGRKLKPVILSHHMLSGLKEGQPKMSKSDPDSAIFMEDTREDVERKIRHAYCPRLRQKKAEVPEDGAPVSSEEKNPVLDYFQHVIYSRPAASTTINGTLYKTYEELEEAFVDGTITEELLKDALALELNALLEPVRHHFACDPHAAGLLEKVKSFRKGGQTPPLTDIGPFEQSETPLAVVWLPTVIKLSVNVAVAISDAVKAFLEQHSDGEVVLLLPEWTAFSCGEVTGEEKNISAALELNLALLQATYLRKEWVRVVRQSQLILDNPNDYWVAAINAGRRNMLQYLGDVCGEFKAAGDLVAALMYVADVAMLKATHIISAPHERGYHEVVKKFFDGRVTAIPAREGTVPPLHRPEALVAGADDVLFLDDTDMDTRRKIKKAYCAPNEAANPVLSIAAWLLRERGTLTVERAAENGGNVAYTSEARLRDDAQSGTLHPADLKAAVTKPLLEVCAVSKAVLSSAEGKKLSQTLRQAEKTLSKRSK
In words: Trypanosoma cruzi tyrosyl tRNA synthetase (TcYRS) _High Tyrosine SOP. Note: in the data most compounds retested in dose-response had high values. The format is functional. The following applies: 30 µM.

Experiment [10] deals with T4, Tyrosyl-tRNA synthetase, putative (Trypanosoma cruzi (strain CL Brener)). Kind of experiment: Trypanosoma cruzi tyrosyl tRNA synthetase (TcYRS) SOP. The format is functional. The following applies: 30 µM.
The target of experiment [11] is Chromo domain-containing protein 1 (Saccharomyces cerevisiae (strain ATCC 204508 / S288c) (Baker's yeast)) (UniProt P32657). In words: ScCHD-1 Enzyme Inhibition Assay. Note: in the data most compounds retested in dose-response had high values. It counts as functional. The following applies: 30 µM.
Chromo domain-containing protein 1 (Saccharomyces cerevisiae (strain ATCC 204508 / S288c) (Baker's yeast)), sequence (P32657 whole entry, the tested form may be a part): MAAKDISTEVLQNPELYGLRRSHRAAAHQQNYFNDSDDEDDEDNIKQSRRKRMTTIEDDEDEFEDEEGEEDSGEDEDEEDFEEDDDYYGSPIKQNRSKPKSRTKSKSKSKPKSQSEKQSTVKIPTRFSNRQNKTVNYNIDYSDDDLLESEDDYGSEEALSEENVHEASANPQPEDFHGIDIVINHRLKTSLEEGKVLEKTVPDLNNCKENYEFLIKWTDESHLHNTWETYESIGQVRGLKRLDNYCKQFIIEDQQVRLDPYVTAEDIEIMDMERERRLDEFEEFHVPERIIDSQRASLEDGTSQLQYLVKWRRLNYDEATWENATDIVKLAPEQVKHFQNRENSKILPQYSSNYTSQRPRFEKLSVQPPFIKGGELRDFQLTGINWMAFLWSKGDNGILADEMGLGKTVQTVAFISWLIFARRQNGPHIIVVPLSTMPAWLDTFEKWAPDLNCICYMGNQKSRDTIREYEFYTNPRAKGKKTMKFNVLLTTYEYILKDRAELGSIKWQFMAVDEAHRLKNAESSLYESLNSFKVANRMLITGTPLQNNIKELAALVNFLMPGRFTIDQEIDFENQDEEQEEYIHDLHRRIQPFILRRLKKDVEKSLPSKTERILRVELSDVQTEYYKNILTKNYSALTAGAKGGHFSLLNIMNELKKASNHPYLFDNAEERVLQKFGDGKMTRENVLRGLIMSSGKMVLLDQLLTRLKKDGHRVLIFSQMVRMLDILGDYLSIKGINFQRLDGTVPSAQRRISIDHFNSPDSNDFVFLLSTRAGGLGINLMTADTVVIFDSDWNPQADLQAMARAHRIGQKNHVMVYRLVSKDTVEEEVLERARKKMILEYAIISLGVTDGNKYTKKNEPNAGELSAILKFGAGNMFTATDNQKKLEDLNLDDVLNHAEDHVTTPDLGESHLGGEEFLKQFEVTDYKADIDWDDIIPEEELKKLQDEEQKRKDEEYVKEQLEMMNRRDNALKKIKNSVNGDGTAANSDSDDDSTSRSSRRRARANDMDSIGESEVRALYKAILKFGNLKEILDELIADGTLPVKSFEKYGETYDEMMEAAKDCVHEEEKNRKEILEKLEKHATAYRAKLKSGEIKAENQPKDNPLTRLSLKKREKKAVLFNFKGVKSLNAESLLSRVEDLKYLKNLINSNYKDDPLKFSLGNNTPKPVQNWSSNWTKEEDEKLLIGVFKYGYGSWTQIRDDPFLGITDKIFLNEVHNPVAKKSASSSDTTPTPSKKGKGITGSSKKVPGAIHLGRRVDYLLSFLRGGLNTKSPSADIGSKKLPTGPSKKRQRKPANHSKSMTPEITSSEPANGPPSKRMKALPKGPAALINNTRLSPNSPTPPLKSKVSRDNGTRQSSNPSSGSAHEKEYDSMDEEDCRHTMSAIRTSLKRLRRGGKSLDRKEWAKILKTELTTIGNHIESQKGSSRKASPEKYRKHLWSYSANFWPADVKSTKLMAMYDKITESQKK

SMILES strings stand for the structures. For some of these results: Entries with a potency or affinity are not part of this list.

Protein translocase subunit SecA (Escherichia coli (strain K12)), sequence (P10408 whole entry): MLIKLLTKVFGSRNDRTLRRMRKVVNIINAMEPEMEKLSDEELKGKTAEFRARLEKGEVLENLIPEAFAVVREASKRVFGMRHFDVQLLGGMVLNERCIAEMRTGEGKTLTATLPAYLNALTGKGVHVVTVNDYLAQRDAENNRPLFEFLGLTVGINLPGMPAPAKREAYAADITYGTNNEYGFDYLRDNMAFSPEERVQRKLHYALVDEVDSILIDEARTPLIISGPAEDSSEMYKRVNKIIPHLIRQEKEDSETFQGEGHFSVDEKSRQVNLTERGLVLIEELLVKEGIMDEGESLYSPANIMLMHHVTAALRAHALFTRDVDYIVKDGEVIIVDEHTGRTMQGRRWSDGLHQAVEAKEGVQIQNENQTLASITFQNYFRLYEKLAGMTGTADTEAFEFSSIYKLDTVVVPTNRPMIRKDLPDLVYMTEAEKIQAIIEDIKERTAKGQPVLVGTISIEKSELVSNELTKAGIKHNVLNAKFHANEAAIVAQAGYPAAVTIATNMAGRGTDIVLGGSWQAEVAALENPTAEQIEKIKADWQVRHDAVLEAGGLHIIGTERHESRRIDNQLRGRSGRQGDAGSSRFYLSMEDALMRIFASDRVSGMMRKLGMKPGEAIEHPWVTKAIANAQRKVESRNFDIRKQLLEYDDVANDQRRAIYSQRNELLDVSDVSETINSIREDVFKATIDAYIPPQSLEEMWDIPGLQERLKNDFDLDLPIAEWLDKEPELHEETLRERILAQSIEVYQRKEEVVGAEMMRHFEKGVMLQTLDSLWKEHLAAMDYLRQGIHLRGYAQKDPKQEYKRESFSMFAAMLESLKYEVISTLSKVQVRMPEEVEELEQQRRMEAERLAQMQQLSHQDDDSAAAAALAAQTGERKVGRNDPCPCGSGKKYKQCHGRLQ
Sialic acid-binding Ig-like lectin 9 (Homo sapiens), sequence (Q9Y336 whole entry): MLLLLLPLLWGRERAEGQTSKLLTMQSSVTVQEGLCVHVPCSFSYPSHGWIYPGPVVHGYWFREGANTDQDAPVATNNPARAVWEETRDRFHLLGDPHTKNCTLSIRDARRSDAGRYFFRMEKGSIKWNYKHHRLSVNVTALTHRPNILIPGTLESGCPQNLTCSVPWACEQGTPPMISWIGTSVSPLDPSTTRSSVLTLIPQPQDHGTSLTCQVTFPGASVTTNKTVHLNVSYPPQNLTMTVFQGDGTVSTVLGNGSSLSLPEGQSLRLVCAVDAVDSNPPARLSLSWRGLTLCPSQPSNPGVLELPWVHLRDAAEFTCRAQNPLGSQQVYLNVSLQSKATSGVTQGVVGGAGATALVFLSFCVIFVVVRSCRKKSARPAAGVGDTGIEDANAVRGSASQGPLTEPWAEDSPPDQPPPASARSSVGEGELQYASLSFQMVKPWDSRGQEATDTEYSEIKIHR

For the compound `O=C(C(CNCc1ccsc1)c1ccccc1)N1CCOCC1` (stereo not drawn), the Percent Effect in experiment [1] is -5.96%; in experiment [2] it was 5.2%; in experiment [3], -2.02%; in [4], 3.85%; in [5] it was 1.87%; in experiment [6], 5.52%. Besides, the Percent Effect in experiment [7] is 6.49%; in [8], -32.4%; in experiment [9] it was 1.07%; in experiment [10], 1.24%; in experiment [11], 1.41%.
As to `CN1CCOC(CN(C(=O)Cc2ccccc2F)c2nccs2)C1` (stereo not drawn), the Percent Effect is -1.47% in [1]; 0% in [2]; -3.71% in experiment [3]; 11.3% in experiment [4]; 8.82% in experiment [5]; -2.03% in experiment [6]. Further, the Percent Effect in experiment [7] was -0.539%; in experiment [8] it was 1.86%; in experiment [9] it was 1.98%; in experiment [10] it was 6.1%; in experiment [11], 5.97%.
With `Cn1cccc1C(=O)N1CCc2ncnc(C3CC3)c2CC1`, the Percent Effect in experiment [1] was -4.53%; in experiment [2] it was 13.3%; in [3] it was 9.69%; in experiment [4], -5.45%; in experiment [5] it was -5.12%; in experiment [6], -0.699%. Further, the Percent Effect in experiment [7] is 21.1%; in [8] it was 22.4%; in experiment [9], 0%; in [10] it was 6.41%; in [11], -1.35%.
Take `CC1CCN(C(CNC(=O)CCn2cccn2)c2cccs2)CC1` (stereo not drawn): the Percent Effect was -0.447% in experiment [1]; 13.3% in experiment [2]; -0.997% in experiment [3]; 10.3% in [4]; 2.82% in experiment [5]; 8.85% in experiment [6]. Further, the Percent Effect in [7] was 26.5%; in [8], 4.2%; in experiment [9] it was 6.01%; in [10] it was 21%; in [11] it was -5.13%.
As to `CCN1CCN(c2ncc(-c3cc(C)no3)c(-c3ccoc3C)n2)CC1`, the Percent Effect in experiment [1] is -4.09%; in [2] it was 12.2%; in [3] it was 5%; in experiment [4], 3.93%; in experiment [5], 1.98%; in experiment [6], -3.48%. The Percent Effect is 6.4% in experiment [7]; -1.91% in experiment [8]; 2.15% in experiment [9]; 6.49% in [10]; -24.9% in experiment [11].
In the case of `c1nc(N2CCCCC2Cn2cncn2)c2ccsc2n1` (stereo not drawn), the Percent Effect in experiment [1] was -6.19%; in experiment [2] it was 16%; in experiment [3], -6.98%; in [4], 35.1%; in [5], 11.6%; in [6] it was 25.5%. Moreover, the Percent Effect in experiment [7] was 9.59%; in experiment [8] it was 16.8%; in experiment [9], 3.83%; in [10], 13.6%; in [11] it was -9.92%.
As for `CC(C)n1ccnc1CN1CCCN(C(=O)CC2C=CCC2)CC1` (stereo not drawn), the Percent Effect in experiment [1] was -5.72%; in experiment [2], -1.27%; in [3], 12.6%; in [4] it was -5.19%; in [5], -3.18%; in experiment [6] it was -6.67%. In addition, the Percent Effect in experiment [7] is 17.8%; in [8], 9.57%; in [9] it was -2.08%; in experiment [10], -5.06%; in experiment [11], -12.8%.
`O=C(NCC1CC1)[C@H]1C[C@@H]2CN(S(=O)(=O)Cc3ccccc3)C[C@H]1O2`: the Percent Effect is -3.04% in [1]; 10.7% in experiment [2]; 12.2% in experiment [3]; -8.26% in experiment [4]; -6.5% in [5]; 2.56% in experiment [6]. In addition, the Percent Effect is 9.25% in experiment [7]; 12.3% in experiment [8]; 0% in experiment [9]; 1.28% in experiment [10]; -3.45% in [11].

(Values after ChEMBL document CHEMBL3988442, “University of Dundee, Small-Polar-MMV Screening Library” (2021).)
